Assay [1] can be described thus: Quantitative High-Throughput drug screen in 47 multiple myeloma cell lines against the NCATS MIPE library collection: OPM1_PLB cell viability assay (AID 1918989). Note: nearly all actives have a fitted effect of over 40% in size. Note: potency is the fitted concentration of half-maximal effect. The procedure, abridged: (§1)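 Readout: median RLU from CellTiter-Glo after 5 min at room temperature. Preceding step was 48 h drug treatment of 500 cells/well at 37 °C, 5% CO2, with DMSO-only and media-only control wells.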

Assay [2] can be described thus: Quantitative High-Throughput drug screen in 47 multiple myeloma cell lines against the NCATS MIPE library collection: U266_ATCC cell viability assay (AID 1919864). Note: nearly all actives have a fitted effect of over 35% in size. Note: potency is the fitted concentration of half-maximal effect. The method in brief: as §1
Assay [3] in a line: Quantitative High-Throughput drug screen in 47 multiple myeloma cell lines against the NCATS MIPE library collection: PE2_PLB cell viability assay (AID 1919869). Note: nearly all actives have a fitted effect of over 35% in size. Note: potency is the fitted concentration of half-maximal effect. The method in brief: as §1
Assay [4] can be described thus: Quantitative High-Throughput drug screen in 47 multiple myeloma cell lines against the NCATS MIPE library collection: RPMI8226_ATCC cell viability assay (AID 1919871). Note: nearly all actives have a fitted effect of over 30% in size. Note: potency is the fitted concentration of half-maximal effect. The procedure, abridged: as §1
A short description of assay [5]: Quantitative High-Throughput drug screen in 47 multiple myeloma cell lines against the NCATS MIPE library collection: OPM2_DSMZ cell viability assay (AID 1919872). Note: nearly all actives have a fitted effect of over 30% in size. Note: potency is the fitted concentration of half-maximal effect. The method in brief: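 Luminescent ATP measurement with CellTiter-Glo gives viability, scaled between DMSO-only wells (100%) and media-only wells (0%). Cells, 500 per well, faced library compounds for 48 hours at 37C.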

Assay [6] can be described thus: Quantitative High-Throughput drug screen in 47 multiple myeloma cell lines against the NCATS MIPE library collection: KMS11_JCRBsus cell viability assay (AID 1919873). Note: nearly all actives have a fitted effect of over 50% in size. Note: potency is the fitted concentration of half-maximal effect. The procedure, abridged:
as §1

A short description of assay [7]: Quantitative High-Throughput drug screen in 47 multiple myeloma cell lines against the NCATS MIPE library collection: KMS28BM_JCRB cell viability assay (AID 1919874). Note: nearly all actives have a fitted effect of over 35% in size. Note: potency is the fitted concentration of half-maximal effect. The method in brief:
as §1

Assay [8] in a line: qHTS for identification of novel therapeutic agents for treatment of microphthalmiaassociated transcription factor (MiT) renal cell carcinoma (RCC) (AID 1963991; calls by dose curve; note: potency is the fitted concentration of half-maximal effect;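 for z-score: curves scaled with 100% = DMSO viability and 0% = empty wells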). The settings on record: CellTiter-Glo, 48 h; for z-score: stronger effect = lower value. The method in brief:
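UOK109/UOK124/UOK145 (TFE3 fusions, three partners); 500 cells/well; MIPE v4.0, 1912 cpds, 11 conc.; 48 h, 37 C; CellTiter-Glo, 15 min RT; lum. Norm.: DMSO 100%, empty 0%.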

Assay [9] is described as follows: Quantitative High-Throughput drug screen in 47 multiple myeloma cell lines against the NCATS MIPE library collection: PCM6_Riken cell viability assay (AID 1919870). Note: nearly all actives have a fitted effect of over 30% in size. Note: potency is the fitted concentration of half-maximal effect. The procedure, abridged:
as §1

Assay [10] in a line: qHTS drug screen for cell cycle checkpoint inhibitors in PARPi-resistant BRCA-mutant ovarian cancer cell lines. (AID 1963452; calls by dose curve). Conditions: PEO1/OlaR viability, CellTiter-Glo luminescence, 96 h, stronger effect = lower value. The procedure, abridged: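 PEO1, PEO4 and PEO1/OlaR ovarian cancer cells, 600 per well, exposed 96 h at 37C to a dilution series. Viability read by CellTiter-Glo luminescence, normalized to DMSO and empty wells; activity summarized as Z-AUC.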

Assay [11] can be described thus: Quantitative High-Throughput drug screen in 47 multiple myeloma cell lines against the NCATS MIPE library collection: SKMM1_PLB cell viability assay (AID 1919863). Note: nearly all actives have a fitted effect of over 35% in size. Note: potency is the fitted concentration of half-maximal effect. The settings on record: SKMM1 myeloma viability, CellTiter-Glo ATP, 48 h; viability: stronger effect = lower value. The method in brief:
as §1
(ATP-based viability assays read luminescence as a measure of living cells.)

Assay [12] is described as follows: Quantitative High-Throughput drug screen in 47 multiple myeloma cell lines against the NCATS MIPE library collection: XG1_PLB cell viability assay (AID 1919866). Note: nearly all actives have a fitted effect of over 35% in size. Note: potency is the fitted concentration of half-maximal effect. The method in brief: as §1
The nature of assay [13]: Quantitative High-Throughput drug screen in 47 multiple myeloma cell lines against the NCATS MIPE library collection: VP6_DJ cell viability assay (AID 1919867). Note: potency is the fitted concentration of half-maximal effect; nearly all actives have a fitted effect of over 40% in size. The method in brief: as §1
Assay [14] can be described thus: Quantitative High-Throughput drug screen in 47 multiple myeloma cell lines against the NCATS MIPE library collection: UTMC2_PLB cell viability assay (AID 1919868). Note: potency is the fitted concentration of half-maximal effect; nearly all actives have a fitted effect of over 55% in size. Conditions: CellTiter-Glo ATP luminescence, 48 h; viability (% of DMSO control): at 45.8 µM (top of the series). The method in brief:
as §1

The nature of assay [15]: Quantitative High-Throughput drug screen in 47 multiple myeloma cell lines against the NCATS MIPE library collection: XG6_PLB cell viability assay (AID 1919865). Note: nearly all actives have a fitted effect of over 40% in size. Note: potency is the fitted concentration of half-maximal effect. The method in brief:
as §1

Where [16] appears, read: TFE3-RCC UOK109 viability, measured here: UOK109 Z-AUC.
[17] abbreviates: TFE3-RCC viability, measured here: UOK124 Z-AUC.
The mark [18] stands for this setting: TFE3-RCC viability, measured here: UOK145 Z-AUC.
Where [19] appears, read: measured here: PEO1 parental Z-AUC.

The term viability denotes a read-out of living cells in per cent, often relative to untreated cells.

Inconclusive results are not listed. Calls of active or inactive are those of the source. Unless noted, calls come from the whole dose curve; as a rule, active = well fitted cell-killing curve with a large enough effect; inconclusive = small, poorly fitted or top-dose-only effect, or effect the other way; inactive = no such curve, though single readings can be large or run the other way.

For the compound `CC(N[C@H]1C[C@H]1c1ccccc1)c1ccc2c(c1)OCCO2` (stereo partly drawn), the Potency entry in assay [1], in assay [3], in assay [4], in assay [5], in assay [6] and in assay [7] was “inactive” throughout. For the same compound, in assay [2], the Potency was 14.8 µM (active). Besides, the z-score in assay [8] (setting [16]) is 0.542; in assay [8] (setting [17]), 0.0589; in [8] (setting [18]), 0.597.

Regarding `O=c1cccc2n1CC1CNC[C@H]2C1`, the Potency in assay [1] is 20.9 µM (active); in [2] it was 20.9 µM (active); in [9] it was 20.9 µM (active); in assay [6], 6.62 µM (active); in assay [7] it was 5.26 µM (active). Also, the Potency result in [4] and in [5] was “inactive” each time. The figures for the Z-AUC in assay [10], in assay [10] (setting [19]) and in assay [10] (measured here: PEO4 Z-AUC) were 1.36 (inactive), 1.98 and 1.69, respectively.

Consider `c1ccc2c(CN3CCNCC3)cccc2c1`, for which, in [11], the viability is 106% (inactive). Moreover, the Potency result in [2], in assay [12], in [4], in assay [5] and in assay [6] was “inactive” in each case. Further, the Z-AUC is -0.771 (inactive) in [10], -0.119 in assay [10] (setting [19]) and -0.706 in assay [10] (measured here: PEO4 Z-AUC). In addition, the z-score amounted to 0.545 in [8] (setting [16]), 0.291 in assay [8] (setting [17]) and 0.833 in assay [8] (setting [18]).

As for `CCNC(=O)C[C@@H]1N=C(c2ccc(Cl)cc2)c2cc(OC)ccc2-n2c(C)nnc21`, the Potency was 469 nM (active) in assay [11]; 0.372 µM (active) in assay [2]; 833 nM (active) in assay [12]; 2.96 µM (active) in assay [3]; 1.18 µM (active) in assay [4]; 0.105 µM (active) in [6]. Further, the Z-AUC was -0.661 (inactive) in assay [10], -0.0106 in assay [10] (setting [19]) and -0.343 in assay [10] (measured here: PEO4 Z-AUC).

As to `C[C@@H]1CC[C@H]2[C@@H](C)C(=O)O[C@@H]3O[C@@]4(C)CC[C@H]1[C@]32OO4`, the Potency result in assay [2] and in assay [6] was “inactive” throughout. Besides, the Potency in assay [12] was 5900 nM (active); in assay [3] it was 0.743 µM (active); in assay [9], 6.62 µM (active); in [5], 264 nM (active). The z-score in [8] (setting [16]) is 0.72; in assay [8] (setting [17]), 0.74; in [8] (setting [18]) it was 0.344.

For the compound `COc1ccc(N(C(=O)Oc2c(C)cccc2C)c2ccnc(Nc3ccc(N4CCN(C)CC4)cc3)n2)c(OC)c1`, the Potency is 20.9 µM (active) in assay [1]; 296 nM (active) in assay [12]; 2.64 µM (active) in [3]; 16.6 µM (active) in [9]; 4.18 µM (active) in [4]; 9.35 µM (active) in assay [6]. The Potency in assay [7] is 7.43 µM (active). Moreover, the Z-AUC in [10] was -0.241 (inactive); in [10] (setting [19]) it was 0.364; in [10] (measured here: PEO4 Z-AUC) it was 0.481.

With `CC(C)N(CCNC(=O)CN1CCCC1=O)C(C)C`, the Potency result in assay [1], in assay [2], in [3], in assay [5], in assay [6] and in assay [7] was “inactive” in each case. Moreover, the z-score is 0.955 in assay [8] (setting [16]), 0.437 in assay [8] (setting [17]) and 0.681 in assay [8] (setting [18]).

For `Cc1c(C(=O)Nc2cccc(C(F)(F)F)c2)cc(-c2ccccc2)n1CCCN1CCOCC1`, the Potency in [1] was 18.7 µM (active); in assay [2], 16.6 µM (active); in [3], 14.8 µM (active); in assay [4] it was 14.8 µM (active); in assay [6], 23.5 µM (active); in assay [7], 5.9 µM (active). Further, the results for the Z-AUC in [10], in assay [10] (setting [19]) and in assay [10] (measured here: PEO4 Z-AUC) were -1.03 (inactive), -0.727 and -1.05, respectively.

Regarding `CC[C@@H](C(N)=O)N1CCCC1=O`, the figures for the Potency in assay [1] and in assay [12] were 26.4 µM (active) and 23500 nM (active), respectively. In addition, the Potency entry in assay [2], in [9], in [4], in [5], in assay [6] and in assay [7] was “inactive” in each case. The Z-AUC in assay [10] is -0.418 (inactive); in [10] (setting [19]), -0.901; in assay [10] (measured here: PEO4 Z-AUC), -0.237. The z-score in [8] (setting [16]) is 1.12; in [8] (setting [17]) it was 0.779; in assay [8] (setting [18]), 0.655.

For `C#C[C@]1(O)C=C[C@@H]2[C@@H]3CCC4=CC(=O)CC[C@@H]4[C@H]3CC[C@@]21CC`, in assay [11], the viability is 126% (inactive). Also, the Potency entry in [4], in [5] and in assay [7] was “inactive” each time. Besides, the figures for the z-score in assay [8] (setting [16]), in [8] (setting [17]) and in assay [8] (setting [18]) were 1.02, 0.666 and -1.42, respectively.

Take `CN(C)NC(=O)CCC(=O)O`: the Potency result in [1], in [4], in assay [5] and in [6] was “inactive” throughout. Moreover, the Potency in assay [13] is 16.6 µM (active). Besides, the Z-AUC in assay [10] is 1.04 (inactive); in assay [10] (setting [19]) it was 0.492; in assay [10] (measured here: PEO4 Z-AUC), 0.93. For the same compound, the figures for the z-score in assay [8] (setting [16]), in assay [8] (setting [17]) and in [8] (setting [18]) were 0.632, 0.666 and -0.178, respectively.

As for `Cc1c(N)nc([C@H](CC(N)=O)NC[C@@H](N)C(N)=O)nc1C(=O)N[C@H](C(=O)N[C@@H](C)[C@H](O)[C@@H](C)C(=O)N[C@@H](C(=O)NCCc1nc(-c2nc(C(=O)NCCC[S+](C)C)cs2)cs1)[C@@H](C)O)C(O[C@H]1O[C@H](CO)[C@H](O)[C@@H](O)[C@@H]1O[C@H]1O[C@H](CO)[C@@H](O)[C@H](OC(N)=O)[C@H]1O)c1cnc[nH]1` (stereo partly drawn), in [11], the viability was 89.3% (inactive). For the same compound, the Potency was 209 nM (active) in assay [12], 209 nM (active) in [14], 2350 nM (active) in [5] and 7.43 µM (active) in assay [7]. Further, the Potency entry in assay [9], in assay [4] and in [6] was “inactive” each time.

For the compound `COC1=CC(C)=C[C@@H](C)[C@@H](O)[C@@H](C)CC(C)=CC=C[C@H](OC)[C@H]([C@@H](C)[C@@H](O)[C@H](C)[C@@]2(O)C[C@@H](O)[C@H](C)[C@@H](C(C)C)O2)OC1=O`, the Potency in assay [1] is 0.0235 µM (active); in [15], 1 nM (active); in assay [3] it was 0.0118 µM (active); in assay [6], 0.0019 µM (active); in [7], 20.9 µM (active); in [8] (TFE3-RCC UOK109 viability), 26.4 µM (active). For the same compound, the z-score in assay [8] (setting [16]) was -1.69; in assay [8] (setting [17]) it was -2.76; in assay [8] (setting [18]), -3.22.

For the compound `Oc1ccc2c3c1O[C@H]1c4[nH]c5c(c4C[C@@]4(O)[C@@H](C2)N(CC2CC2)CC[C@]314)C[C@@]1(O)[C@H]2Cc3ccc(O)c4c3[C@@]1(CCN2CC1CC1)[C@H]5O4`, the Potency result in assay [1], in assay [15], in [12], in [3], in assay [4] and in assay [5] was “inactive” each time. Also, the Potency result in [6] and in assay [7] was “inactive” throughout. Moreover, the z-score is 0.682 in assay [8] (setting [16]), 0.462 in [8] (setting [17]) and 0.385 in assay [8] (setting [18]).

For the origin of these results see PubChem BioAssay (NCATS).
